In PubChem BioAssay (NCI):
This is part of a sample that, as a whole, favours compounds with a hit. Of some 83,000 tested, about 20% had one in any assay.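 Activity criterion: percent growth below 10, measured after cells in 96-well plates were exposed to a single compound concentration for 48 hours.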 A number with no mark means an inactive call. Activity calls are given as the source filed them.

Tested on: MDA-MB-468 breast
Assay: NCI-60 one-dose screen, 48 h (100 = growth as untreated, 0 = no growth, -100 = all killed)
Conditions: 10 µM unless noted

SMILES	growth
NS(=O)(=O)c1ccc(CCN2C(=O)/C(=C\c3ccc(Cl)cc3)C=C2c2ccc(Oc3ccccc3)cc2)cc1	76.7%
COC[C@@]1(C)CC[C@]2(C)CC[C@]3(C)C(=CC[C@@H]4[C@@]5(C)CCCNC(C)(C)[C@@H]5CC[C@]43C)C2C1 (stereo not given in full)	50.9%
Cc1cc(-c2ccc(N=Nc3c(C)nn(-c4ccc(S(=O)(=O)O)cc4)c3O)c(C)c2)ccc1N=Nc1ccc(O)c(C(=O)O)c1	113%
O=C(c1ccncc1)N1N=C(c2ccc(Cl)cc2)CC1c1c[nH]c2ccccc12 (stereo not given)	102%
CCCCCC(=O)Oc1ccc(/C(=C(\C)c2ccccc2)c2ccc(OCCN3CCCCC3)cc2)cc1	75.7%
CS(=O)(=O)Nc1cc(-c2ccc3ncnc(Nc4c(Cl)ccc5c4OCO5)c3c2)cnc1Cl	-74.3% (active)
COc1ccc(CN2c3ccccc3Oc3ccccc32)cc1F	44.3%
CCOc1ccc2c(c1)c(C)cc(C)[n+]2CC	9.85% (active)
Cc1ccc(-c2nn(Cc3cn(-c4cc(C)nc5ccccc45)nn3)c3ncnc(N)c23)cc1	15.4%
CCc1nc2c(=O)[nH]cnc2o1	90.8%
c1cc(-c2nc3ccc4[nH]ncc4c3c3c2CCCC3)[nH]n1	43.6%
O=C1/C(=C/c2ccccc2Cl)CCc2ccccc21	101%
CC(=O)C1CC(C)CCC1C(C)C (stereo not given)	-8.03% (active)
Oc1ccccc1/C=N/Nc1ccc2ccccc2n1	15.1%
O=C(N/N=C/c1ccccc1O)c1ccccc1	12.1%
CN(C)CCC(=O)c1c[nH]c2ccccc12	106%
CC(C)C1CCC(C)C(C2(C#N)C(N)=NC(N)=C2C#N)C1=O (stereo not given)	107%
Cc1cc(NCCCNc2ccnc3cc(Cl)ccc23)nc(Nc2ccc(C(=O)N3CCCCC3)cc2)n1	-19% (active)
O=C1OC(/C=C/c2ccccc2)=NC/1=C/c1ccccc1[N+](=O)[O-]	101%
COS(=O)(=O)CCN(CCOS(C)(=O)=O)S(C)(=O)=O	104%

SMILES	growth
Oc1cc(O)c2c(=S)cc(-c3ccc(Cl)cc3)oc2c1	-6.34% (active)
COc1cc2c3c(cc4c5c(ccc4c3c1OC)OCO5)N(CCN(C)C)C2=O	-48.8% (active)
CCN1C(=O)N(CC)C2C1NN=c1s/c(=C3\C(=O)N(C4CCCC4)c4ccccc43)c(=O)n12 (stereo not given)	-43.2% (active)
N=C(N)c1ccc(-c2ccc(-c3ccccc3)s2)s1	-94.5% (active)
CC1(O)CCCCCC1	100%
O=C1c2ccc3c4ccc5c6c(ccc(c7ccc(c2c37)C(=O)N1CCC[P+](c1ccccc1)(c1ccccc1)c1ccccc1)c64)C(=O)N(CCC[P+](c1ccccc1)(c1ccccc1)c1ccccc1)C5=O	-2.38% (active)
CCOC(=O)C(CNc1ccccc1)C(=O)OCC	93.3%
COc1ccc(N(C)c2nc(Cl)nc3cnn(C)c23)cc1	26.9%
CC1Cc2c(ncn3c(-c4ccc(F)cc4)nnc23)N(C)c2ccccc21 (stereo not given)	66%
CCCCC(=O)OC1CCCCC1C (stereo not given)	86.6%
CNCCCn1c2c(c3ccc(F)cc3c1=O)C(=O)c1cc(OC)cnc1-2	-47.6% (active)
O=C1[C@@H](OS(=O)(=O)CC(F)(F)F)[C@H](c2ccc(F)cn2)N1c1cc2c3ccccc3ccc2c2ccccc12	89.4%
COc1cc(-c2ccc(N=Nc3c(O)c(C(=O)Nc4ccccc4OC)cc4ccccc34)c(OC)c2)ccc1N=Nc1c(O)c(C(=O)Nc2ccccc2OC)cc2ccccc12	95%
C=CCO[C@H]1CO[C@H]2[C@@H]1OC[C@@H]2Oc1ccc(Nc2ccnc(Nc3ccc(O[C@H]4CO[C@H]5[C@@H]4OC[C@@H]5OCC=C)c(Cl)c3)n2)cc1Cl	-84.5% (active)
CCNCc1c(-c2cccc(OC(F)(F)F)c2)[nH]c2ccc(N3CCCC3)cc2c1=O	36.6%
Cc1ccc(C(=O)CSc2nnc(-c3ccc(-c4ccc(Cl)cc4)nc3C)o2)cc1	94.9%
CC1=NC(=S)NC(c2ccccc2)/C1=C1/CC(c2ccccc2O)NN1 (stereo not given)	107%
COC(=O)c1nc(-c2ccc(C)cc2)oc1S(=O)(=O)N1CCN(c2oc(-c3ccccc3)nc2C#N)CC1	93.9%
N[C@@H](Cc1cn(-c2c3ccccc3nc3ccccc23)nn1)C(=O)O	96.8%
Cc1ccc(-c2nc(SCC(=O)c3ccc(C#N)cc3)[nH]c(=O)c2C#N)cc1	120%
